This note sets out measurements from PubChem BioAssay (NCI).

This is part of a sample that, as a whole, favours compounds with a hit. Of some 83,000 tested, about 20% had one in any assay.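 Step 1: grow cells in 96-well plates. Step 2: add test compound at a single concentration. Step 3: incubate 48 h. Step 4: record percent growth.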 Unmarked numbers belong to inactive results. Active and inactive are the calls of the source. Rule for the calls: active = growth percent below 10; inactive = the rest.

One test has as its system SW-620 colon. Description: NCI-60 one-dose screen, 48 h (100 = growth as untreated, 0 = no growth, -100 = all killed). As to conditions: 10 µM unless noted.
Take `COc1ccc(-c2cc3c(C)nc(N)nc3n(C3CCC(OCCO)CC3)c2=O)cn1` (stereo unspecified): the growth was 7.56% (active).

`Cc1c(Cn2c(C)nc3c(C(=O)O)cc(N4CCOCC4)cc32)cccc1C(F)(F)F`: the growth is 102%.

Regarding `Cc1nc2ccc(-n3ncc(C(=O)c4cc5ccccc5[nH]4)c3N)cc2[nH]1`, the growth is 43.7%.

As to `Cc1cn(-c2cc(NC(=O)c3ccc(C)c(Nc4nccc(-c5cnccn5)n4)c3)cc(C(F)(F)F)c2)cn1`, the growth is 75.5%.

Take `C=CC(=O)N1CCC[C@H](n2c(=O)n(-c3ccc(Oc4ccccc4)cc3)c3c(N)ncnc32)C1`: the growth is 97.4%.

On to `CC(C)OP(=O)(CCC(=O)c1c[nH]c2ccccc12)OC(C)C`, for which the growth was 105%.

For the compound `O=C1/C(=C\c2cccc(OCCCCCOc3ccc(Cl)cc3)c2)N=C2SCCCN12`, the growth was 86.2%.

`COC(=O)CCCNc1c(-c2c(O)c(O)cc3c(O)c(-c4c(C)cc5c(-c6nc7ccccn7c6NCCCC(=O)OC)c(O)c(O)cc5c4O)c(C)cc23)nc2ccccn12`: the growth was 60.1%.

For `Cc1nn(-c2nc3ccccc3[nH]2)c2c1C(c1ccc(OCc3ccc(F)cc3)cc1)CC(=O)N2` (stereo unspecified), the growth was 80.2%.

Turning to `CCCC(=O)OCC1OC(n2cnc3c(=S)nc(N)[nH]c32)C(OC(=O)CCC)C1OC(=O)CCC` (stereo unspecified), the growth is 52%.

For the compound `CNC(=O)c1cccc2cc(Oc3ccnc4cc(OCC5(N)CC5)c(OC)cc34)ccc12`, the growth is 46.9%.

Take `O=C(Nc1ccc(Nc2ncnc3sc4c(c23)CCOC4)cc1)Nc1ccc(Cl)c(C(F)(F)F)c1`: the growth is 121%.

Regarding `O=C1CC(c2ccc3c(c2)OCO3)c2ncn(-c3ccc(Cl)cc3)c2N1` (stereo unspecified), the growth is 24.3%.

As to `Cc1ccc(N=C2CSc3nnc(-c4csc5c4CCCC5)n3N2)cc1`, the growth is 29.9%.

On to `CCc1ccc(/C=C/c2ccc(O)c3ncccc23)[n+](C)c1`, for which the growth is 40.7%.

Take `CS(=O)(=O)CCNCc1ccc(-c2ccc3ncnc(Nc4ccc(OCc5cccc(F)c5)c(Cl)c4)c3c2)o1`: the growth is -56.1% (active).

With `COc1ccc(Nc2ncccc2NC(=O)c2cn(Cc3cccc(Oc4ccccc4)c3)nn2)cc1`, the growth is 106%.

Take `COc1cc2c(Oc3ccc(NC(=O)C4(C(=O)Nc5ccc(F)cc5)CC4)cc3F)ccnc2cc1OCCCN1CCOCC1`: the growth is -31.4% (active).

Consider `Cc1cnc(Nc2ccc(OCCN3CCCC3)cc2)nc1Nc1cccc(S(=O)(=O)NC(C)(C)C)c1`, for which the growth is -21.3% (active).

As for `N#CC(C#N)=NO`, the growth is 100%.

Take `Cc1sc2c(c1C)c(=O)nc1c(-c3nc(-c4ccccc4)cs3)n[nH]n12`: the growth was 97.3%.

With `C=CC(=O)N1CCC(Oc2cc3c(Nc4ccc(Cl)c(Cl)c4F)ncnc3cc2OC)CC1`, the growth was 32.8%.

Regarding `Cc1cn(-c2cc(NC(=O)c3ccc(C)c(Nc4nccc(-c5cccnc5)n4)c3)cc(C(F)(F)F)c2)cn1`, the growth is 60%.

`Cc1cccc(Cl)c1NC(=O)c1cnc(Nc2cc(N3CCOCC3)cc(S(C)(=O)=O)c2)s1`: the growth was 113%.

For the compound `COc1cc(C2CC(c3ccc(Cl)cc3)=NN2c2ccc(Cl)cc2)cc(OC)c1OC` (stereo unspecified), the growth is 96.6%.

With `CCc1cc2c(c3ccc(C(=O)CBr)cc13)CCCC2`, the growth is 111%.

Regarding `CC(N)C(Cc1ccc(Cl)cc1)c1ccc(Cl)cc1` (stereo unspecified), the growth is 57.3%.

Regarding `C=CC(=O)Nc1cccc(Oc2nc(Nc3ccc(N4CCN(C)CC4)cc3)nc3ccsc23)c1`, the growth was -62.2% (active).

For `O=C(c1c(F)ccc(NS(=O)(=O)N2CC[C@@H](F)C2)c1F)c1c[nH]c2ncc(-c3cnc(C4CC4)nc3)cc12`, the growth is 66.6%.

Take `CCN(CCN(C)C)C(=O)CNCc1cc(C(N)=O)ccn1`: the growth was 109%.

As to `CCc1cc2c(cc1N1CCC(N3CCOCC3)CC1)C(C)(C)c1[nH]c3cc(C#N)ccc3c1C2=O`, the growth was 2.54% (active).

Turning to `O=C(Cc1ccc(-c2ccc(OCCN3CCOCC3)cc2)cn1)NCc1ccccc1`, the growth is 21.3%.

With `c1cn2cc(-c3ccc4cn[nH]c4c3)nc(Nc3ccc(N4CCOCC4)cc3)c2n1`, the growth is 69.2%.

With `N#CCNC(=O)c1ccc(-c2ccnc(Nc3ccc(N4CCOCC4)cc3)n2)cc1`, the growth was 24%.

`Cc1cccc(Cl)c1NC(=O)c1cnc(Nc2cc(N3CCOCC3)cc(N3CCOCC3)c2)s1`: the growth was 82.2%.

Take `Cc1cc(Nc2cc(N3CCN(C)CC3)nc(/C=C/c3ccccc3)n2)n[nH]1`: the growth is 0.289% (active).

On to `Cc1cc(N(CCNc2ccnc3cc(Cl)ccc23)Cc2cccs2)nc(Cl)n1`, for which the growth was 2.77% (active).

As for `NC(=O)c1n[nH]n2c1nc(=O)c1c3c(sc12)CCCC3`, the growth is 100%.

The test system of another test is MCF7 breast. The description is as above. As to conditions: 10 µM unless noted.
Consider `COc1ccc(-c2cc3c(C)nc(N)nc3n(C3CCC(OCCO)CC3)c2=O)cn1` (stereo unspecified), for which the growth was 1.58% (active).

For `Cc1c(Cn2c(C)nc3c(C(=O)O)cc(N4CCOCC4)cc32)cccc1C(F)(F)F`, the growth was 92.6%.

Consider `Cc1nc2ccc(-n3ncc(C(=O)c4cc5ccccc5[nH]4)c3N)cc2[nH]1`, for which the growth was 44.2%.

Consider `Cc1cn(-c2cc(NC(=O)c3ccc(C)c(Nc4nccc(-c5cnccn5)n4)c3)cc(C(F)(F)F)c2)cn1`, for which the growth is 69%.

Turning to `C=CC(=O)N1CCC[C@H](n2c(=O)n(-c3ccc(Oc4ccccc4)cc3)c3c(N)ncnc32)C1`, the growth was 86.5%.

`CC(C)OP(=O)(CCC(=O)c1c[nH]c2ccccc12)OC(C)C`: the growth was 100%.

With `O=C1/C(=C\c2cccc(OCCCCCOc3ccc(Cl)cc3)c2)N=C2SCCCN12`, the growth is 68.5%.

In the case of `COC(=O)CCCNc1c(-c2c(O)c(O)cc3c(O)c(-c4c(C)cc5c(-c6nc7ccccn7c6NCCCC(=O)OC)c(O)c(O)cc5c4O)c(C)cc23)nc2ccccn12`, the growth is 18.2%.

For `Cc1nn(-c2nc3ccccc3[nH]2)c2c1C(c1ccc(OCc3ccc(F)cc3)cc1)CC(=O)N2` (stereo unspecified), the growth is 81.4%.

As for `CCCC(=O)OCC1OC(n2cnc3c(=S)nc(N)[nH]c32)C(OC(=O)CCC)C1OC(=O)CCC` (stereo unspecified), the growth was 17.8%.

Turning to `CNC(=O)c1cccc2cc(Oc3ccnc4cc(OCC5(N)CC5)c(OC)cc34)ccc12`, the growth is 49.1%.

As to `O=C(Nc1ccc(Nc2ncnc3sc4c(c23)CCOC4)cc1)Nc1ccc(Cl)c(C(F)(F)F)c1`, the growth is 90.5%.

Regarding `O=C1CC(c2ccc3c(c2)OCO3)c2ncn(-c3ccc(Cl)cc3)c2N1` (stereo unspecified), the growth is 45.5%.

As to `Cc1ccc(N=C2CSc3nnc(-c4csc5c4CCCC5)n3N2)cc1`, the growth was 21.4%.

`CCc1ccc(/C=C/c2ccc(O)c3ncccc23)[n+](C)c1`: the growth is 53.8%.

In the case of `CS(=O)(=O)CCNCc1ccc(-c2ccc3ncnc(Nc4ccc(OCc5cccc(F)c5)c(Cl)c4)c3c2)o1`, the growth is -39.3% (active).

`COc1ccc(Nc2ncccc2NC(=O)c2cn(Cc3cccc(Oc4ccccc4)c3)nn2)cc1`: the growth is 89.9%.

Take `COc1cc2c(Oc3ccc(NC(=O)C4(C(=O)Nc5ccc(F)cc5)CC4)cc3F)ccnc2cc1OCCCN1CCOCC1`: the growth is -22.2% (active).

Consider `Cc1cnc(Nc2ccc(OCCN3CCCC3)cc2)nc1Nc1cccc(S(=O)(=O)NC(C)(C)C)c1`, for which the growth was 0.924% (active).

With `N#CC(C#N)=NO`, the growth was 96.1%.

As to `Cc1sc2c(c1C)c(=O)nc1c(-c3nc(-c4ccccc4)cs3)n[nH]n12`, the growth was 91.2%.

As for `C=CC(=O)N1CCC(Oc2cc3c(Nc4ccc(Cl)c(Cl)c4F)ncnc3cc2OC)CC1`, the growth was 26.8%.

For `Cc1cn(-c2cc(NC(=O)c3ccc(C)c(Nc4nccc(-c5cccnc5)n4)c3)cc(C(F)(F)F)c2)cn1`, the growth is 12.8%.

As for `Cc1cccc(Cl)c1NC(=O)c1cnc(Nc2cc(N3CCOCC3)cc(S(C)(=O)=O)c2)s1`, the growth was 65%.

With `COc1cc(C2CC(c3ccc(Cl)cc3)=NN2c2ccc(Cl)cc2)cc(OC)c1OC` (stereo unspecified), the growth was 89.5%.

For `CCc1cc2c(c3ccc(C(=O)CBr)cc13)CCCC2`, the growth is 93.1%.

As for `CC(N)C(Cc1ccc(Cl)cc1)c1ccc(Cl)cc1` (stereo unspecified), the growth is 91.1%.

In the case of `C=CC(=O)Nc1cccc(Oc2nc(Nc3ccc(N4CCN(C)CC4)cc3)nc3ccsc23)c1`, the growth was -60.9% (active).

For `O=C(c1c(F)ccc(NS(=O)(=O)N2CC[C@@H](F)C2)c1F)c1c[nH]c2ncc(-c3cnc(C4CC4)nc3)cc12`, the growth is 61.3%.

Turning to `CCN(CCN(C)C)C(=O)CNCc1cc(C(N)=O)ccn1`, the growth was 96.1%.

Consider `CCc1cc2c(cc1N1CCC(N3CCOCC3)CC1)C(C)(C)c1[nH]c3cc(C#N)ccc3c1C2=O`, for which the growth is 13.8%.

In the case of `O=C(Cc1ccc(-c2ccc(OCCN3CCOCC3)cc2)cn1)NCc1ccccc1`, the growth was 10.7%.

For the compound `c1cn2cc(-c3ccc4cn[nH]c4c3)nc(Nc3ccc(N4CCOCC4)cc3)c2n1`, the growth is 66.2%.

Regarding `N#CCNC(=O)c1ccc(-c2ccnc(Nc3ccc(N4CCOCC4)cc3)n2)cc1`, the growth is 15.6%.

`Cc1cccc(Cl)c1NC(=O)c1cnc(Nc2cc(N3CCOCC3)cc(N3CCOCC3)c2)s1`: the growth is 75%.

On to `Cc1cc(Nc2cc(N3CCN(C)CC3)nc(/C=C/c3ccccc3)n2)n[nH]1`, for which the growth was 0.852% (active).

With `Cc1cc(N(CCNc2ccnc3cc(Cl)ccc23)Cc2cccs2)nc(Cl)n1`, the growth is 5.64% (active).

As for `NC(=O)c1n[nH]n2c1nc(=O)c1c3c(sc12)CCCC3`, the growth is 92.3%.
